PubChem BioAssay AID1159580 (chemical genetic matrix, 2015)
Among all 5,500 compounds or so, about 2,000 (36%) were called active. Inconclusive results (about 18%) are left out. Rule as the data show it: active = normalized growth mostly below about 0.91 (no sharp cut-off); inconclusive = no clear call, values can overlap the other calls; inactive = mostly above about 0.92. Some of the results follow.

Test: chemical genetic growth profiling, strain panel (AID 1159580);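 also: tested at 20 µM; growth read once vehicle control cultures reached saturation at 30 °C; 1 = growth at the plate median or of vehicle wells; lower values mean less growth of the strain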
Conditions: S. cerevisiae deletion strains, growth OD

Measured: normalized growth

CC1=NN=C(c2ccc(N)cc2)c2cc3c(cc2C1)OCO3
inactive: locus YAL013W, strain DEP1, hits give low values 0.989 | locus YAL040C, strain CLN3, hits give low values 0.968 | locus YCL061C, strain MRC1 (second series), hits give low values 0.991 | locus YDR363W, strain ESC2, hits give low values 0.986 | locus YER002W, strain NOP16, hits give low values 0.967 | locus YMR263W, strain SAP30, hits give low values 0.996 | locus YMR307W, strain GAS1, hits give low values 1 | locus YNL128W, strain TEP1, hits give low values 0.983 | locus YNL153C, strain GIM3, hits give low values 0.957 | locus YNL175C, strain NOP13, hits give low values 0.968 | locus YNL197C, strain WHI3, hits give low values 0.964 | locus YNL224C, strain SQS1, hits give low values 0.989 | locus YOR083W, strain WHI5 (second series), hits give low values 0.936 | locus YPL055C, strain LGE1, hits give low values 0.984

Cc1nnc2n1N=C(c1ccc(CC(C)C)cc1)C(C)S2 (stereo not given)
inactive: locus YAR019C, strain CDC15, hits give low values 0.971 | locus YBL105C, strain PKC1, hits give low values 0.975 | locus YBR135W, strain CKS1, hits give low values 0.964 | locus YBR136W, strain MEC1, hits give low values 0.975 | locus YBR160W, strain CDC28, hits give low values 0.978 | locus YDL017W, strain CDC7, hits give low values 0.982 | locus YDL028C, strain MPS1, hits give low values 0.972 | locus YDL101C, strain DUN1, hits give low values 0.965 | locus YDL108W, strain KIN28, hits give low values 0.97 | locus YDL132W, strain cdc53, hits give low values 0.972 | locus YDL214C, strain PRR2, hits give low values 0.98 | locus YDR052C, strain DBF4, hits give low values 0.977 | locus YDR054C, strain cdc34, hits give low values 0.973 | locus YDR226W, strain ADK1, hits give low values 0.966 | locus YDR477W, strain SNF1, hits give low values 0.975 | locus YER123W, strain YCK3, hits give low values 0.941 | locus YER133W, strain GLC7, hits give low values 0.972 | locus YFL009W, strain cdc4, hits give low values 0.971 | locus YFL029C, strain CAK1, hits give low values 0.971 | locus YFR003C, strain YPI1, hits give low values 0.978 | locus YFR019W, strain FAB1, hits give low values 0.986 | locus YFR028C, strain CDC14, hits give low values 0.969 | locus YGR040W, strain KSS1, hits give low values 0.979 | locus YGR052W, strain FMP48, hits give low values 1.05 | locus YGR092W, strain DBF2, hits give low values 0.971 | locus YHR030C, strain SLT2, hits give low values 1.08 | locus YHR079C, strain IRE1, hits give low values 1.05 | locus YHR082C, strain KSP1, hits give low values 1.05 | locus YHR205W, strain SCH9, hits give low values 0.977 | locus YIL147C, strain SLN1, hits give low values 0.964 | locus YJL095W, strain BCK1, hits give low values 1.06 | locus YJL128C, strain PBS2, hits give low values 0.931 | locus YJL157C, strain FAR1, hits give low values 0.983 | locus YJR016C, strain ILV3, hits give low values 0.98 | locus YJR066W, strain TOR1 (second series), hits give low values 0.971 | locus YJR066W, strain TOR1, hits give low values 1.07 | locus YKL048C, strain ELM1, hits give low values 0.979 | locus YKL067W, strain YNK1, hits give low values 0.98 | locus YKL101W, strain HSL1, hits give low values 0.985 | locus YKL193C, strain SDS22, hits give low values 0.972 | locus YKL203C, strain TOR2, hits give low values 1.04 | locus YLR113W, strain HOG1, hits give low values 0.973 | locus YLR133W, strain CKI1, hits give low values 0.985 | locus YLR403W, strain SFP1, hits give low values 0.965 | locus YML070W, strain DAK1, hits give low values 0.968 | locus YMR001C, strain CDC5, hits give low values 0.974 | locus YMR205C, strain PFK2 (second series), hits give low values 0.986 | locus YMR277W, strain FCP1, hits give low values 0.975 | locus YNL006W, strain LST8, hits give low values 0.986 | locus YNL020C, strain ARK1, hits give low values 0.997 | locus YNL161W, strain CBK1, hits give low values 0.977 | locus YNL183C, strain NPR1, hits give low values 1.05 | locus YNL207W, strain RIO2, hits give low values 0.98 | locus YNL222W, strain SSU72, hits give low values 0.97 | locus YNL307C, strain MCK1 (second series), hits give low values 0.97 | locus YOL078W, strain AVO1, hits give low values 0.977 | locus YOL136C, strain PFK27, hits give low values 0.975 | locus YOR061W, strain CKA2, hits give low values 0.972 | locus YOR119C, strain RIO1, hits give low values 0.982 | locus YOR231W, strain MKK1, hits give low values 1.04 | locus YOR329C, strain SCD5, hits give low values 0.98 | locus YPL031C, strain PHO85, hits give low values 0.983 | locus YPL153C, strain RAD53, hits give low values 0.956 | locus YPL204W, strain HRR25, hits give low values 0.96 | locus YPL209C, strain IPL1, hits give low values 0.98 | locus YPL256C, strain CLN2, hits give low values 1.02 | locus YPR025C, strain CCL1, hits give low values 0.969 | locus YPR106W, strain ISR1, hits give low values 0.979 | locus YPR111W, strain DBF20, hits give low values 0.967 | strain NNK1, hits give low values 0.978 | strain TSCII, hits give low values 0.972
